PubChem BioAssay AID1461 (National Center for Advancing Translational Sciences (NCATS), 2008)
Out of some 220,000 compounds screened, about 2,300 (1%) were called active. Another 6% or so got no clear call; they are omitted. Calls come from the whole dose curve; as a rule, active = well fitted inhibition curve with a large enough effect; inconclusive = small, poorly fitted or top-dose-only effect, or effect the other way; inactive = no such curve, though single readings can be large or run the other way. The sample as a whole holds a higher share of actives than the screen did.

These compounds were tested against Neuropeptide S receptor (Homo sapiens) (UniProt Q6W5P4) (assay: qHTS Assay for Antagonists of the Neuropeptide S Receptor: cAMP Signal Transduction). Conditions: CHO-NPSR cells, cAMP TR-FRET, antagonist mode; series mostly up to 38.3 µM; activity change, negative = inhibition: at the top concentration.
% is set by controls: 0 for no effect and ±100 for the full control effect; potency is the fitted concentration of half-maximal effect.
Note: nearly all actives have a fitted effect of over 50% in size.

Sequence of Neuropeptide S receptor (Homo sapiens) (Q6W5P4 whole entry, looked up): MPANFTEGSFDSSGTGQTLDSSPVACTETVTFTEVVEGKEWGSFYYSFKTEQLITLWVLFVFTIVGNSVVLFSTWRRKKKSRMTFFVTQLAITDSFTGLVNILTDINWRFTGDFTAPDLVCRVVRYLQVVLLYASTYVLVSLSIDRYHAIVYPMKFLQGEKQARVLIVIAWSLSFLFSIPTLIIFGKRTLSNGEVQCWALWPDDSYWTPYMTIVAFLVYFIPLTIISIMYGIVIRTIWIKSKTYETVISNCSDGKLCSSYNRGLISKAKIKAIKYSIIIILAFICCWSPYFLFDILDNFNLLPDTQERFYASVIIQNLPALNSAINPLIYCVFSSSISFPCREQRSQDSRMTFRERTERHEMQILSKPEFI

Activity change, negative = inhibition, inactive:
Cc1ccc(C(O)P(=O)(OC(C)C)c2ccc(N(C)C)cc2)cc1 (centres undefined) 7.66%
CC(=O)c1c(C)[nH]c(=S)c(C#N)c1-c1ccc(F)cc1 -16.5%
O=C(NCC(c1cccs1)N1CCOCC1)c1cc(-c2ccccn2)nc2ccccc12 (centres undefined) 7.93%
CC(=O)Nc1ccc(CC#N)cc1 -15.3%
Nc1ccccc1Sc1cc(Cl)nnc1Cl -25.8%
Cc1oc(C(N)=O)cc1COc1ccc(C(N)=O)cc1 11.4%
N#CC1=C(N)Oc2c(sc3ccccc23)C1c1ccco1 (centres undefined) -7.26% [at 7.67 µM]
Cc1ccc(NC(=O)C/C(N)=N/O)cc1Cl -0.778% [at 7.67 µM]
O=C(Cn1cnc2ccccc2c1=O)Nc1cccc(S(=O)(=O)N2CCCCC2)c1 -8.02%
O=C(Nc1nc2ccc([N+](=O)[O-])cc2s1)c1ccncc1 -23.6%
O=C(Nc1ccccc1)Nc1nnc(COc2ccccc2F)s1 -5.72%
Cc1ccc(/C=N/NC(=O)CSc2ccccn2)o1 -14.8%
C/C(=N\OCC(=O)O)c1ccc(Cl)cc1 9.86% [at 7.67 µM]
NC(=O)N/N=C\c1cccs1 14%
Cc1ccc2cc(/C=N/Nc3ccc(C(=O)O)cc3)c(Cl)nc2c1 -22.4%
Cc1ccc(C2C3=C(Nc4[nH]n(-c5ccccc5)c(=O)c42)c2ccccc2C3=O)cc1 (centres undefined) -43.2%
Cc1cc(C)c(C#N)c(SCc2[nH]nc3c2C(c2ccccc2)C(C#N)=C(N)O3)n1 (centres undefined) -18.8% [at 46.1 µM]
Cc1nn(-c2ccccn2)c2c1C(c1ccncc1)C1=C(CC(C)(C)CC1=O)N2 (centres undefined) -14.2% [at 46.1 µM]
O=C1CCC(=O)N(O)CCCCCNC(=O)CCC(=O)N(O)CCCCCNC(=O)CCC(=O)N(O)CCCCCN1 15.4%
N/C(=N\OC(=O)CCn1cccc(C(F)(F)F)c1=O)c1ccc(OC(F)(F)F)cc1 -8.1%
O=S(=O)(c1ccc(F)cc1)N1CC=C(c2ccccc2)CC1 -0.503% [at 7.67 µM]
O=C(Nc1ccc(Cl)cc1)/C(=C1\CCCN1)[N+](=O)[O-] -27.6%
Cn1c(SCC(=O)c2ccc(F)cc2)nnc1-c1ccccn1 -7.53%
COc1cc(NC(=O)COc2ccccc2Cl)ccc1NC(=O)C(C)C 2.21%
O=C(/C=C/c1ccccc1[N+](=O)[O-])OC1CCCCC1=O (centres undefined) 1.58%
O=C(O)CCC(=O)Nc1nc2ccc([N+](=O)[O-])cc2s1 36.1%
O=C(NNC(=S)NC1CC2CCC1C2)c1ccc(Cl)cc1 (centres undefined) -26.4%
COc1ccc(N2C(=O)c3ccccc3NC2c2ccc(OC)c(CN3CCOCC3)c2)cc1 (centres undefined) -35.7%
COc1cccc(OC)c1CN(C)C(=O)c1cnccc1C(F)(F)F -16.3%
Cc1ccc(-c2c[n+](CC(=O)Nc3ccccc3)c3n2CCC3)cc1 -1.52%
Cc1ccc(S(=O)(=O)/N=C(/NC(=S)Nc2c(C)n(C)n(-c3ccccc3)c2=O)c2ccccc2)cc1 -10.6%
Cn1c(S(=O)(=O)O)nc2ccccc21 22.2%
CCC1=NN2C(=N)/C(=C/c3cc(C)n(-c4ccccc4)c3C)C(=O)N=C2S1 19.1%
CSCC[C@H](NC(=O)CCCn1nnc2ccccc2c1=O)C(=O)O -7.89%
C/C(CC(=O)NC(C)c1ccccc1)=N\NC(N)=S (centres undefined) 21.5%
O=C(/C=C/c1ccccc1[N+](=O)[O-])NCC1CCCO1 (centres undefined) 12.9%
CCN(CC)CCC(c1cc(OC)c(OC)c(OC)c1)c1c(OC)cc(OC)c2c(-c3ccccc3)cc(=O)oc12 (centres undefined) -24.9%
Nc1ccc(N=Nc2ccccc2Cl)c(N)n1 -6.42%
Cc1cc(-c2nc(C)c(-c3nnc(SCC(=O)Nc4ccccc4)n3C)s2)no1 5.55%
Nc1scc[n+]1Cc1cccc2cccnc12 -4.76%
Cc1ccc(NNC(=O)c2cccs2)cc1Cl 24%
NC(=O)NC(=O)CSc1nc2cc([N+](=O)[O-])ccc2n1-c1cccc(C(F)(F)F)c1 -43.8%
Cc1cc(C)cc(NC(=O)NC2CCN(CC(=O)Nc3cccc(Cl)c3C)CC2)c1 -25.3%
CC(C)S(=O)(=O)c1csc(NC(=O)Nc2ccc(Cl)cc2)c1Cl 14.8% [at 7.67 µM]
COC(C[C@H](O)CC(=O)COCc1ccccc1)OC 19.4%
O=C(O)CC12CC3CC(C1)CC(n1ncc(NCc4ccc(F)cc4)c(Cl)c1=O)(C3)C2 -4.32%
Cn1c(C(=O)O)ccc1S(=O)(=O)N(Cc1ccccc1)Cc1ccccc1 35.6%
C#CCO[C@@H]1C[C@H](n2cnc3c(=O)[nH]c(NC(=O)C(C)C)nc32)O[C@@H]1CO 10.8%
COCCn1c(CN(Cc2ccccc2)Cc2ccccc2)nc2c1c(=O)n(C)c(=O)n2C -20.7% [at 46.1 µM]
Cc1ccc(C(=O)NNC2=Nc3cc([N+](=O)[O-])ccc3OC2)cc1 -1.29% [at 7.67 µM]
COc1ccc(C(=O)N/N=C2\CCS(=O)(=O)c3ccc(F)cc32)cc1OC -2.66%
Cc1cc(-c2n[nH]c(=S)n2/N=C/c2ccco2)n[nH]1 2.84%
S=c1[nH]nc(-c2cccnc2)n1/N=C/C(Cl)=C\c1ccccc1 -30.4%
CCOC(=O)c1c(C)[nH]c2c1-c1ccccc1C(=O)C2=O 6.24%
COc1ccc(CCNC(=O)C(=O)NCC2CCNCC2)cc1OC -20.8%
O=C(CN1CCCCC1)Nc1ccccc1Cl -3.09%
CN1CCN(c2ccc(NC(=O)COc3ccc(Cl)cc3Cl)cc2)CC1 3.6% [at 7.67 µM]
O=C(Nc1ccc(Sc2ccc(Br)cc2)cc1)c1ccco1 -22.6% [at 46.1 µM]
O=C(NCc1ccccn1)c1cc(Br)ccc1Cl 7.75%
CCCCCCCCCCCCC(NC(C)=O)(C(=O)OCC)C(=O)OCC 40.3%
C=CCCN(Cc1ccccc1)S(=O)(=O)c1ccccc1Br -39.7%
CN(C)C(=S)Nc1ccc(Br)cc1Cl -9.99%
Cc1nc2nc(SCC(=O)c3ccccc3)[nH]c2cc1Br -26.3%
COCCN(CCOC)C(=S)Nc1ccccc1Cl 8.02%
Cc1ccc(NC(=O)/C(=C/c2ccc([N+](=O)[O-])cc2)NC(=O)c2ccccc2)cc1 7.14%
S=c1[nH]c2ccccc2c2ccccc12 -17.7%
COCc1cc(=O)[nH]c(-c2ccc(C(F)(F)F)cc2)n1 -8.06%
COc1ccc(/C=C/c2nnc(NC(=O)C(C)C)s2)cc1 1.52%
COC(=O)c1ccc(COc2ccc(/C=N/NC(=O)C(=O)Nc3ccc(OC)cc3)cc2OC)o1 7.97%
COc1cc(/C=N/O)ccc1OCc1ccc([N+](=O)[O-])cc1 -0.175%
Cc1cc(C)c(C)c(S(=O)(=O)N[C@@H](C)C(=O)OC(C)C(=O)NC(N)=O)c1C (some centres undefined) 16.8%
COCCN(Cc1cc2cc3c(cc2nc1Cl)OCO3)C(=O)c1cccc(C)c1 -4.29%
CCC(=O)NC(=S)Nc1ccc(NC(=O)c2ccco2)c(Cl)c1 -27.6%
COc1ccc(C(CC(=O)N2CCN(c3ccccc3)CC2)c2c(O)cc(OC)cc2OC)cc1 (centres undefined) -25.2%
N#C/C(=C\N1CCOCC1)S(=O)(=O)c1ccc(Cl)cc1 14.9%
Nc1nc(SC23CC4CC(CC(C4)C2)C3)ns1 7.63%
O=C(NNC(=O)c1csc(-c2cccnc2)n1)Nc1ccc(Cl)cc1 -1.58%
N#CCCCn1c(O)c(N=NC(=O)C(O)c2ccccc2)c2ccccc21 (centres undefined) -19.2%
Cn1cnc(S(=O)(=O)Nc2ccc3c(c2)OCCO3)c1 9.08%
Nc1nc(NC(=O)/C=C/c2ccc(F)cc2)nn1-c1ccccc1 2.5%
CN(c1ccccc1)S(=O)(=O)c1ccc(Cl)c(C(=O)OCC(=O)NCc2ccco2)c1 -0.308%
N#C/C(=C1\CCCN1)c1nc(-c2ccccc2)cs1 -23.6% [at 46.1 µM]
COC(=O)c1cc(C(=O)OCC(=O)Nc2cc(C)on2)cc([N+](=O)[O-])c1 -14.2%
COc1ccc(NC(=O)CCN2C(=O)/C(=C/c3ccc4c(c3)OCO4)SC2=S)cc1 3.47%
O=C(Nc1ccc2c(c1)OCCO2)c1ccoc1 -1.7%
S=C(NCCc1ccccc1)Nc1ccccc1 -3.61%
O=C(COc1ccccc1)N1CCN=C1SCc1cccc(F)c1 -1.12%

Potency, active:
CC(=O)O[C@]1(C(C)=O)CC[C@H]2[C@@H]3C=C(C)C4=CC(=O)CC[C@]4(C)[C@H]3CC[C@@]21C 3.98 µM
Cc1[nH]nc(-c2ccc(OCc3cnn(-c4ccccc4)c3)cc2O)c1Oc1ccc(Cl)cc1 10 µM
O=C(/C(=C/c1cccc(Cl)c1)c1nc2ccccc2[nH]1)c1ccccc1 10 µM
CC1CCCCC1NC(=O)/C(C#N)=C/C=C/c1ccccc1[N+](=O)[O-] (centres undefined) 10 µM
Cc1ccccc1Nc1scc(-c2ccc(Br)cc2)[n+]1-c1ccccc1C 10 µM
CCCc1nc2c(C)cc(-c3nc4ccccc4n3C)cc2n1Cc1ccc(-c2ccccc2C(=O)O)cc1 1.26 µM
Cc1cccc2cc(CN(Cc3ccc4c(c3)OCO4)Cc3nnnn3C3CCCC3)c(=O)[nH]c12 12.6 µM
CCN(CC)P(=O)(Nc1ccc(SC(F)F)cc1)c1ccc(N(C)C)cc1NC(=O)c1ccco1 (centres undefined) 5.01 µM
CCOC(=O)/C(=C\c1ccc([N+](=O)[O-])cc1)C(=O)c1cc(C(C)=O)c(Nc2ccccc2)s1 7.94 µM
COc1ccc(/C(O)=C2/C(=O)C(=O)N(c3nc(C)c(C)s3)C2c2ccco2)cc1 (centres undefined) 10 µM
COc1ccc(C(CCN(Cc2ccc(OC)c(OC)c2)C(=O)CCl)c2ccccc2)cc1 (centres undefined) 5.01 µM
O=C(CC(O)(C(F)(F)F)C(F)(F)F)Nc1ccc(Cl)c(Cl)c1 6.31 µM
Cc1ccc(SC(CC(=O)c2ccc(C(C)(C)C)cc2)C(=O)O)cc1 (centres undefined) 10 µM
Cc1cc(-c2n[nH]c(=S)n2/N=C/C(Br)=C/c2ccccc2)n[nH]1 3.98 µM
O=C1CN(c2nc(-c3ccccc3)c3cc(Br)ccc3n2)c2ccccc2N1 6.31 µM
CC1CC2=C(CC1/C=N/NC(N)=S)C(C)(C)CCC2 (centres undefined) 12.6 µM
O=[N+]([O-])c1c(NCCO)cc(Sc2nc3ccccc3s2)c2nonc12 10 µM
